# Laboratory results reported in PubChem BioAssay AID743482 (Broad Institute, 2014).
# Calls of active or inactive are those of the source.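 The calls were made as follows: active = falling viability signal whose fitted half-maximal concentration is at most twice the highest tested dose; inconclusive = flat fit with a moderate drop, or a poor curve fit; inactive = the rest.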
# Test: HepG2 viability loss by ATP level – cell-based, CellTiter-Glo luminescence, dry powder, cytotoxicity control, dose response (AID 743482)
# Details: 72 h; series mostly up to 26 µM
row,Structure (SMILES),outcome
1,C[C@@H]1CN([C@H](C)CO)C(=O)c2cc(NC(=O)C3CCCCC3)ccc2O[C@@H](C)CCCCO[C@H]1CN(C)C(=O)Nc1cccc2ccccc12,inactive
2,C[C@H](CO)N1C[C@H](C)[C@H](CN(C)C(=O)Nc2ccc(Cl)cc2)OCCCC[C@H](C)Oc2ccc(NC(=O)C3CCCCC3)cc2C1=O,inactive
3,CC(C)(C)c1ccc(-c2nc(-c3ccncc3)no2)cc1,inactive
4,C[C@H](CO)N1C[C@H](C)[C@H](CN(C)C(=O)Nc2ccc3c(c2)OCO3)OCCCC[C@H](C)Oc2ccc(NC(=O)C3CCCCC3)cc2C1=O,inactive
5,C[C@H](CO)N1C[C@H](C)[C@H](CN(C)C(=O)Nc2cccc3ccccc23)OCCCC[C@H](C)Oc2ccc(NC(=O)c3ccccc3)cc2C1=O,inactive
6,C[C@@H]1CCCCO[C@H](CN(C)C(=O)Nc2cccc3ccccc23)[C@@H](C)CN([C@@H](C)CO)C(=O)c2cc(NC(=O)C3CCCCC3)ccc2O1,inactive
7,C[C@H](CO)N1C[C@H](C)[C@H](CN(C)C(=O)Nc2ccc(F)cc2)OCCCC[C@H](C)Oc2ccc(NC(=O)C3CCC3)cc2C1=O,inactive
8,C[C@@H]1CN([C@H](C)CO)C(=O)c2cc(NC(=O)C3CCCCC3)ccc2O[C@@H](C)CCCCO[C@@H]1CN(C)C(=O)Nc1cccc2ccccc12,inactive
9,C[C@H]1CCCCO[C@@H](CN(C)C(=O)Nc2ccc(C(F)(F)F)cc2)[C@@H](C)CN([C@@H](C)CO)C(=O)c2cc(NC(=O)CCC(F)(F)F)ccc2O1,inactive
10,C[C@H](CO)N1C[C@H](C)[C@H](CN(C)C(=O)Nc2ccc(F)cc2)OCCCC[C@H](C)Oc2ccc(NC(=O)C3CCCCC3)cc2C1=O,inactive
